Test results from PubChem BioAssay.
Inconclusive results are not listed. For some assays here: Entries with a potency or affinity are not part of this list. Calls of active or inactive are those of the source. Unless noted, the rule behind the calls is not given here. Starred links: 1 amine or outer side, 2 acyl side, 3 side chain; linkers in the order of their positions; H or OH if unused. Positions of bridges follow the written chain, without caps; N, C: chain ends. Non-standard residues stand in square brackets, D forms with d. Residues, ends and D or L forms follow the SMILES beside them. Chains are numbered I, II in the order given. Actinocin(9to1) = Cc1c2oc3c(C)ccc(C(=O)[*:1])c3nc-2c(C(=O)[*:2])c(N)c1=O; NMeV = CN[C@H](C(=O)O)C(C)C; Sar = CNCC(=O)O

Columns and labels:
[1] = modulation of C. elegans fzo-1 (AID 1259413);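 note: fzo-1 mutant C. elegans worms in liquid wells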; conditions: C. elegans fzo-1 modulator screen, mean read-out; stronger effect = higher value
[2] = target: Protein kinase 7 (PK7), Plasmodium falciparum 3D7 (PF3D7_0213400) (UniProt Q7YTF7); assay: inhibition of Plasmodium PK7 catalytic activity – biochemical, TCAMS antimalarial set, Kinase-Glo luminescence (AID 1159587); conditions: recombinant PfPK7, Kinase-Glo ATP depletion luminescence
[3] = target: Calcium-dependent protein kinase 4 (Plasmodium falciparum (isolate 3D7)) (UniProt Q8IBS5); assay: PfCDPK4 kinase inhibitors, biochemical, TCAMS library (AID 1159588; cut-off not given, nearly all actives have IC50 up to about 0.91 µM); conditions: recombinant PfCDPK4, Kinase-Glo ATP depletion luminescence
[4] = growth inhibition of DIPG glioma cells, dose response, cell-based, SU-DIPG-XVII, MIPE5.0, CellTiter-Glo, qHTS (AID 1347060; cut-off not given, nearly all actives have AC50 up to about 26 µM;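 note: cells exposed to compound for 48 hours before viability readout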); conditions: SU-DIPG-XVII viability, CellTiter-Glo ATP luminescence
[5] = differential killing of epithelial or mesenchymal cells, primary screen, imaging, PC-3E GFP, TEM4-18 mCherry, co-culture (AID 1345086;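 active = compounds killing one labelled cell type while sparing the other, by normalised counts and ratio limits, not self-fluorescent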;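 note: cells exposed to compound for 72 h before imaging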;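 for red/green cell ratio (normalised): normalised mesenchymal count divided by normalised epithelial count so high means epithelial killing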); conditions: imaging cell counts, at 1 µM
[6] = test system: Aerobactin synthetase IucA (Klebsiella pneumoniae); assay: IucA aerobactin synthetase inhibitors, biochemical, Tocris library, absorbance (AID 1345561); conditions: purified IucA enzyme assay, absorbance (OD) read-out; stronger effect = lower value;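 tested at 8 µM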;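 note: 100% = enzyme without compound and 0% = no enzyme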
[7] = growth inhibition of DIPG glioma cells, dose response, cell-based, SU-DIPG-XIII, MIPE4.0, CellTiter-Glo, qHTS (AID 1347061; cut-off not given, nearly all actives have AC50 up to about 37 µM;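 note: cells exposed to compound for 48 hours before readout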); conditions: SU-DIPG-XIII viability, CellTiter-Glo ATP luminescence
[8] = growth inhibition of DIPG glioma cells, dose response, cell-based, JHH-DIPG-1, MIPE4.0, CellTiter-Glo, qHTS (AID 1347062; cut-off not given, nearly all actives have AC50 up to about 27 µM;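 note: cells exposed to compound for two days before readout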); conditions: JHH-DIPG-1 viability, CellTiter-Glo ATP luminescence
[9] = growth inhibition of DIPG glioma cells, dose response, cell-based, SU-DIPG-XIII, MIPE5.0, CellTiter-Glo, qHTS (AID 1347064; cut-off not given, nearly all actives have AC50 up to about 23 µM;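 note: cells exposed to compound for 48 hours before the viability read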); conditions: SU-DIPG-XIII viability, CellTiter-Glo ATP luminescence

Chain of Protein kinase 7 (PK7), Plasmodium falciparum 3D7 (PF3D7_0213400) (Q7YTF7 1-343): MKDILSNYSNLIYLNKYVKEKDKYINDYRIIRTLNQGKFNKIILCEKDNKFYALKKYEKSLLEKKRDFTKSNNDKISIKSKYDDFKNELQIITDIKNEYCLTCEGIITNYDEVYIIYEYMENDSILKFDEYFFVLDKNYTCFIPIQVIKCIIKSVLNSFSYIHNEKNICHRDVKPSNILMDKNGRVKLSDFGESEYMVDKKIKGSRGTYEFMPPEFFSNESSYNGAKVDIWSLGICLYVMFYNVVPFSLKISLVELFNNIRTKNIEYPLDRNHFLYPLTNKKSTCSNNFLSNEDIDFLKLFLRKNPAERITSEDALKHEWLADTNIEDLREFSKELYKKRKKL
Chain of Calcium-dependent protein kinase 4 (Plasmodium falciparum (isolate 3D7)) (Q8IBS5 whole entry, looked up): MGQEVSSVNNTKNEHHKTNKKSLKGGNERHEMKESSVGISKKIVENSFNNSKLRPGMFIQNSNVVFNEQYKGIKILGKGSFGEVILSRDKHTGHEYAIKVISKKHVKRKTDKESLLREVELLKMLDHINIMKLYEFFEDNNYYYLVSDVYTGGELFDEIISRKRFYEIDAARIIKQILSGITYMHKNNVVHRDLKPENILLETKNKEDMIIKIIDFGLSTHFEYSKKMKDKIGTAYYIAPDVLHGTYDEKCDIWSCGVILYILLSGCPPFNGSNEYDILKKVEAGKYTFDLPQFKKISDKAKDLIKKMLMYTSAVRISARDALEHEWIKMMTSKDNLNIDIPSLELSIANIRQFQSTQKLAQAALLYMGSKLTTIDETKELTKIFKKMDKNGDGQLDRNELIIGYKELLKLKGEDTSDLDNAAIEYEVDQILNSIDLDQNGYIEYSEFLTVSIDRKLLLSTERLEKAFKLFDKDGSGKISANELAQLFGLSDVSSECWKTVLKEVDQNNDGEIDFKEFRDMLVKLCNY

## COC(=O)C1=C(C)NC(C)=C(C(=O)O[C@@H]2CCCN(Cc3ccccc3)C2)[C@@H]1c1cccc([N+](=O)[O-])c1
[1]
  mean signal: 249 (inactive)

## CCCN1CCCC[C@H]1C(=O)Nc1c(C)cccc1C
[1]
  mean signal: 274 (inactive)

## COc1cc(C)nc(-n2nc(C)cc2OC)n1
[1]
  mean signal: 243 (inactive)

## COCc1c(C(C)C)nc(C(C)C)c(/C=C/[C@@H](O)C[C@@H](O)CC(=O)O)c1-c1ccc(F)cc1
[1]
  mean signal: 232 (inactive)

## O=C1c2cccc3c2[C@H](CCC3)CN1[C@@H]1CN2CCC1CC2
[1]
  mean signal: 244 (inactive)

## CCCCc1ccc2nc(NC(=O)OC)[nH]c2c1
[2]
  outcome: inactive
[3]
  outcome: inactive
[4]
  AC50: 0.186 µM (active)

## CC(C)(O)c1ccccc1CC[C@@H](SCC1(CC(=O)O)CC1)c1cccc(/C=C/c2ccc3ccc(Cl)cc3n2)c1
[1]
  mean signal: 259 (inactive)

## NCC1CCC(C(=O)Oc2ccc(CCC(=O)O)cc2)CC1 (stereo unspecified)
[1]
  mean signal: 243 (inactive)

## Cc1nc(N)nc(N)c1-c1ccc(Cl)c(Cl)c1
[2]
  outcome: inactive
[3]
  outcome: inactive

## CC1(C)S[C@@H]2[C@H](N=CN3CCCCCC3)C(=O)N2[C@H]1C(=O)O
[1]
  mean signal: 245 (inactive)

## CC(C(=O)O)c1ccc(CC2CCCC2=O)cc1 (stereo unspecified)
[1]
  mean signal: 276 (inactive)

## COc1cc(C(=O)NC2CCCNC2)cc(OC)c1OC (stereo unspecified)
[1]
  mean signal: 236 (inactive)

## CCOc1ccc2nc3cc(N)ccc3c(N)c2c1
[2]
  outcome: inactive
[3]
  outcome: inactive
[5]; actives lie on both sides, counts scaled to control wells, 1 = unselective
  red/green cell ratio (normalised): 1.04 (inactive)
[5]; measured here: epithelial PC-3E GFP cell survival
  normalised cell number: 0.62
[5]; measured here: mesenchymal TEM4-18 mCherry cell survival
  normalised cell number: 0.65

## CN(C)CC[C@@H](c1ccc(Br)cc1)c1ccccn1
[1]
  mean signal: 234 (inactive)

## COc1cc(C)c(Cc2cnc(N)nc2N)cc1OC
[1]
  mean signal: 249 (inactive)

## CO[C@H]1C=CO[C@@]2(C)Oc3c(C)c(O)c4c(O)c(c(/C=N/N5CCN(C)CC5)c(O)c4c3C2=O)NC(=O)/C(C)=C\C=C[C@H](C)[C@H](O)[C@@H](C)[C@@H](O)[C@@H](C)[C@H](OC(C)=O)[C@@H]1C
[1]
  mean signal: 243 (inactive)

## Cc1[nH]cnc1CN1CCc2c(c3ccccc3n2C)C1=O
[1]
  mean signal: 241 (inactive)

## CCCc1c(OCCCCc2nn[nH]n2)ccc(C(C)=O)c1O
[1]
  mean signal: 231 (inactive)

## Cc1c2oc3c(C)ccc(C(=O)N[C@@H]4C(=O)N[C@H](C(C)C)C(=O)N5CCC[C@H]5C(=O)N(C)CC(=O)N(C)[C@@H](C(C)C)C(=O)O[C@@H]4C)c3nc-2c(C(=O)N[C@@H]2C(=O)N[C@H](C(C)C)C(=O)N3CCC[C@H]3C(=O)N(C)CC(=O)N(C)[C@@H](C(C)C)C(=O)O[C@@H]2C)c(N)c1=O (I: T[dV]P[Sar][NMeV] / II: T[dV]P[Sar][NMeV]; ester I:1-I:C, II:1-II:C; linker I:N-II:N via Actinocin(9to1))
[1]
  mean signal: 256 (inactive)

## COC(=O)CCc1ccc(OCC(O)CNC(C)C)cc1 (stereo unspecified)
[1]
  mean signal: 266 (inactive)

## O=C1[C@H]2CCCC[C@H]2C(=O)N1CCCCN1CCN(c2nsc3ccccc23)CC1
[1]
  mean signal: 254 (inactive)

## CC(=O)Nc1ccc(CC(=O)O)cc1
[1]
  mean signal: 292 (inactive)

## CNCC(O)c1ccc(O)c(O)c1 (stereo unspecified)
[1]
  mean signal: 245 (inactive)

## CCOC(=O)C1=C(C)NC(C)=C(C(=O)OCC)C1c1ccccc1/C=C/C(=O)OC(C)(C)C
[1]
  mean signal: 249 (inactive)

## CN(Cc1cnc2nc(N)nc(N)c2n1)c1ccc(C(=O)N[C@@H](CCC(=O)O)C(=O)O)cc1
[2]
  outcome: inactive
[3]
  outcome: inactive
[1]
  mean signal: 204 (inactive)
[6]
  remaining activity: 114% (inactive)
[7]
  outcome: inactive

## CC(C)(C)C(O)/C=C/c1ccc2c(c1)OCO2 (stereo unspecified)
[1]
  mean signal: 280 (inactive)

## COc1cc2c(cc1OC)-c1cc(=Nc3c(C)cc(C)cc3C)n(C)c(=O)n1CC2
[2]
  outcome: inactive
[3]
  outcome: inactive
[6]
  remaining activity: 110% (inactive)

## O=c1c(-c2ccccc2)c1-c1ccccc1
[1]
  mean signal: 254 (inactive)

## CCN1CC(CCN2CCOCC2)C(c2ccccc2)(c2ccccc2)C1=O (stereo unspecified)
[1]
  mean signal: 250 (inactive)

## Nc1c2c(nc3c1CCC3)CCCC2
[1]
  mean signal: 275 (inactive)

## CN1CCN(C2=Nc3cc(F)ccc3Cc3ccccc32)CC1
[1]
  mean signal: 248 (inactive)

## COc1cc2c(Nc3ccc(Br)cc3F)ncnc2cc1OCC1CCN(C)CC1
[2]
  outcome: inactive
[3]
  outcome: inactive
[4]
  AC50: 6.61 µM (active)
[7]
  AC50: 3.72 µM (active)
[8]
  AC50: 16.6 µM (active)
[9]
  AC50: 18.6 µM (active)

## O=C(Nc1cccc(C2=NCCN2)c1)Nc1cccc(C2=NCCN2)c1
[2]
  outcome: inactive
[3]
  outcome: inactive

## NC(N)=Nc1nc(CSCC/C(N)=N/S(N)(=O)=O)cs1
[1]
  mean signal: 276 (inactive)

## CCCCCCCC/C=C\CCCCCCCC(=O)NCc1ccc(O)c(OC)c1
[2]
  outcome: inactive
[3]
  outcome: inactive
[6]
  remaining activity: 100% (inactive)
